Some test systems named below: HCT-15 colon; HT29 colon; SNB-75 CNS; SNB-19 CNS; U251 CNS; PC-3 prostate; SK-MEL-5 melanoma; UACC-62 melanoma; LOX IMVI melanoma; SK-MEL-28 melanoma; SK-MEL-2 melanoma; EKVX NSCLC; UO-31 renal; TK-10 renal; ACHN renal; CAKI-1 renal; A498 renal; CCRF-CEM leukemia; MOLT-4 leukemia; SN12C renal.
What all share (assay): NCI-60 one-dose screen, 48 h (100 = growth as untreated, 0 = no growth, -100 = all killed)
Holding throughout (settings): 10 µM

About 83,000 compounds went through this panel and 20% of them were active in at least one assay; those are over-represented in the sample as a whole.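 Cell lines were cultured in 96-well plates, exposed to a single compound concentration, and assessed for percent growth 48 hours later.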 Values without a mark were called inactive. Active and inactive are the calls of the source. The calls were made as follows: active = growth percent below 10; inactive = the rest.

For the compound `Cc1cc(C(F)(F)F)ccc1C(=O)Nc1sc2c(c1C#N)CCC(=O)C2`, the growth was -69.5% (active) with HCT-15 colon; -27.8% (active) in the experiment on HT29 colon; -5.51% (active) in the experiment on SNB-75 CNS; -2.98% (active) with SNB-19 CNS; 12% with U251 CNS; 4.6% (active) in the experiment on PC-3 prostate. The growth in the experiment with SK-MEL-5 melanoma was -98.9% (active); in the experiment on UACC-62 melanoma, -81.3% (active); in the experiment on LOX IMVI melanoma, 2.84% (active); in the experiment with SK-MEL-28 melanoma, -83.9% (active); in the experiment on SK-MEL-2 melanoma, -38.4% (active); in the experiment on EKVX NSCLC it was -25.5% (active). The growth with UO-31 renal is -98% (active); in the experiment with TK-10 renal it was -2% (active); in the experiment on ACHN renal, -95.9% (active); in the experiment with CAKI-1 renal it was -50.8% (active); in the experiment on A498 renal, 85.2%; with CCRF-CEM leukemia it was 6.32% (active). For the same compound, the growth with MOLT-4 leukemia is 2.54% (active).
In the case of `C=C1CCC2C3(C)COC(c4cc(F)cc(F)c4)OC3CCC2(C)C1C/C=C1/C(=O)OCC1O` (stereo unspecified), the growth in the experiment on HCT-15 colon is -34.6% (active); in the experiment on HT29 colon it was -29.3% (active); in the experiment on SNB-75 CNS, -45.9% (active); in the experiment on SNB-19 CNS, -78.5% (active); in the experiment with U251 CNS, -95.2% (active); in the experiment on PC-3 prostate, -32.1% (active). For the same compound, the growth in the experiment on SK-MEL-5 melanoma is -88.6% (active); with UACC-62 melanoma, -15.2% (active); in the experiment with SK-MEL-28 melanoma, -70.7% (active); with SK-MEL-2 melanoma it was -60.8% (active); with EKVX NSCLC, -42.8% (active); in the experiment on SN12C renal, -31.6% (active). In addition, the growth in the experiment on UO-31 renal was -97.1% (active); in the experiment with TK-10 renal, -86.3% (active); with ACHN renal it was -99.6% (active); in the experiment on CAKI-1 renal it was -73.2% (active); with A498 renal, 106%; in the experiment with CCRF-CEM leukemia, 15.1%. Besides, the growth in the experiment on MOLT-4 leukemia was 8.72% (active).
In the case of `COc1cc2c(cc1OC)/C(=C\c1sc(Nc3ccc(O)cc3)nc1O)C(C(=O)O)=N2`, the growth is 24.1% with HCT-15 colon; 10% in the experiment with HT29 colon; -16.4% (active) with SNB-75 CNS; 24.3% in the experiment with SNB-19 CNS; 18.6% in the experiment with U251 CNS; 19.1% in the experiment on PC-3 prostate. In addition, the growth was 14.4% with SK-MEL-5 melanoma; 20% in the experiment on UACC-62 melanoma; 47.6% in the experiment with SK-MEL-28 melanoma; -9.38% (active) in the experiment with SK-MEL-2 melanoma; 59.9% in the experiment with EKVX NSCLC; 35.4% in the experiment with SN12C renal. The growth was 39.7% in the experiment on UO-31 renal; 77.4% in the experiment with TK-10 renal; 37.8% in the experiment with ACHN renal; 26.9% with CAKI-1 renal; 103% in the experiment on A498 renal; 19.3% in the experiment with CCRF-CEM leukemia. For the same compound, the growth with MOLT-4 leukemia was 25.9%.
In the case of `Cc1ccc(F)cc1N/C=c1\s/c(=C(\C#N)C(=O)Nc2ccccc2)n(-c2ccccc2)c1=O`, the growth in the experiment with HCT-15 colon was 64.9%; in the experiment with HT29 colon it was 72.9%; with SNB-75 CNS, 3.2% (active); with SNB-19 CNS it was 36.2%; in the experiment on U251 CNS it was 74.2%; in the experiment with PC-3 prostate it was 74.5%. The growth in the experiment with SK-MEL-5 melanoma was 71.8%; in the experiment with UACC-62 melanoma, 98.2%; in the experiment with SK-MEL-28 melanoma, 95.7%; in the experiment on SK-MEL-2 melanoma it was 94.7%; with EKVX NSCLC it was 86.7%; with SN12C renal, 46.9%. The growth was 45.5% with UO-31 renal; 84.4% in the experiment with TK-10 renal; -20.1% (active) in the experiment on ACHN renal; 19.8% in the experiment with CAKI-1 renal; -16.7% (active) in the experiment with A498 renal; 84.7% with CCRF-CEM leukemia. The growth with MOLT-4 leukemia was 90.3%.
For `COc1cc2c(c(OC)c1OC)C(=O)CC(c1cccc(NC(=O)c3cccc(N)c3)c1)O2` (stereo unspecified), the growth in the experiment on HCT-15 colon is 64.9%; in the experiment on HT29 colon, 94.7%; with SNB-75 CNS it was 77.6%; in the experiment with SNB-19 CNS, 86.1%; in the experiment on U251 CNS, 81.1%; in the experiment with PC-3 prostate, 70.9%. Besides, the growth in the experiment with SK-MEL-5 melanoma was 61.9%; with UACC-62 melanoma it was 70.2%; in the experiment on SK-MEL-28 melanoma it was 100%; in the experiment on SK-MEL-2 melanoma it was 85.2%; in the experiment on EKVX NSCLC it was 91.9%; in the experiment with SN12C renal, 74.3%. For the same compound, the growth in the experiment with UO-31 renal was 58.6%; in the experiment on TK-10 renal it was 118%; in the experiment on ACHN renal, 84.6%; with CAKI-1 renal it was 65.9%; in the experiment with A498 renal, 98.8%; in the experiment on CCRF-CEM leukemia it was 49.4%. The growth in the experiment with MOLT-4 leukemia was 43.1%.
Turning to `COc1cccc(COc2ccc(/C=C3\Oc4cc(O)ccc4C3=O)cc2)c1`, the growth in the experiment on HCT-15 colon is 42.1%; in the experiment with HT29 colon it was 81.1%; in the experiment on SNB-75 CNS it was -22.5% (active); in the experiment with SNB-19 CNS it was 36.1%; in the experiment on U251 CNS, 50.7%; with PC-3 prostate, 67.8%. Besides, the growth with SK-MEL-5 melanoma was 24.6%; in the experiment with UACC-62 melanoma, 82.7%; in the experiment with SK-MEL-28 melanoma it was 71.1%; in the experiment on SK-MEL-2 melanoma, 87%; in the experiment with EKVX NSCLC, 70.9%; in the experiment with SN12C renal it was 66.1%. Further, the growth with UO-31 renal was -64.7% (active); with TK-10 renal it was 2.68% (active); in the experiment with ACHN renal it was -32.1% (active); in the experiment on CAKI-1 renal, -23% (active); in the experiment with A498 renal it was 131%; with CCRF-CEM leukemia, 74.9%. Besides, in the experiment on MOLT-4 leukemia, the growth is 52.1%.
In the case of `O=C(N=Nc1c(O)[nH]c2ccc(Br)cc12)c1ccc2nc(-c3ccccc3)[nH]c2c1`, the growth with HCT-15 colon was 63.2%; in the experiment with HT29 colon, -41.1% (active); in the experiment on SNB-75 CNS it was -46.7% (active); in the experiment on SNB-19 CNS it was -47.8% (active); with U251 CNS, -95.2% (active); with PC-3 prostate, -84.5% (active). The growth in the experiment on SK-MEL-5 melanoma was -58.9% (active); with UACC-62 melanoma it was -96% (active); in the experiment with SK-MEL-28 melanoma it was -98.4% (active); with SK-MEL-2 melanoma it was -89.7% (active); in the experiment on EKVX NSCLC, -4.61% (active); in the experiment on SN12C renal, -94.4% (active). Moreover, the growth in the experiment with TK-10 renal is -25.5% (active); in the experiment with ACHN renal, -47.3% (active); in the experiment with CAKI-1 renal, 16.8%; in the experiment on A498 renal it was -55.3% (active); with CCRF-CEM leukemia, -16% (active); in the experiment on MOLT-4 leukemia, -29% (active).
Turning to `NS(=O)(=O)c1ccc(N=Nc2c(O)n(CC(=O)Nc3ccccc3Br)c3ccccc23)cc1`, the growth was 38.2% in the experiment on HCT-15 colon; 9.73% (active) with HT29 colon; 77% with SNB-75 CNS; 50.1% in the experiment with SNB-19 CNS; 25.1% in the experiment on U251 CNS; 39.7% in the experiment with PC-3 prostate. In addition, the growth is 14.7% in the experiment on SK-MEL-5 melanoma; 31.2% with UACC-62 melanoma; 24.9% in the experiment with SK-MEL-28 melanoma; 1.95% (active) with SK-MEL-2 melanoma; 49.1% in the experiment on EKVX NSCLC; 47.6% with SN12C renal. In addition, the growth was 14.4% in the experiment with UO-31 renal; 63.3% in the experiment with TK-10 renal; 13.9% in the experiment with ACHN renal; 23.7% in the experiment with CAKI-1 renal; 94.1% in the experiment on A498 renal; 57.2% in the experiment on CCRF-CEM leukemia. For the same compound, the growth in the experiment with MOLT-4 leukemia was 41.4%.

Source of the values: PubChem BioAssay (NCI).
